# From PubChem BioAssay
# Shiga toxin inh: inhibitors of Shiga toxin in Vero cells; actives 9.2% (n = 290,000); inhibition, % at 38.7 µM; Vero cells, Shiga toxin protein synthesis inhibition reporter; in the data active = inhibition mostly above about 28%, no sharp cut-off; inactive = mostly below about 43%
# Pf growth 96h: P. falciparum growth inhibition at 96 hour, primary screen for plastid delayed-death inhibitors; actives 6.9% (n = 320,000); Potency, µM (titrated, usually from 28.7 µM), usual class: inhibitors; AID 504834; P. falciparum luciferase reporter growth, 96 h
#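 Two parasite generations (96 h, 37 C, 5% CO2) of compound exposure in infected erythrocytes (0.05% parasitemia, 2% hematocrit). Luciferase-reporter P. falciparum; decreased luminescence indicates inhibited growth, aimed at apicoplast-acting delayed death.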
# Cycloheximide cs: counter-screen hit for Shiga toxin inhibitors, cycloheximide. cell reporter, cycloheximide protein synthesis inhibition counterscreen. max response, %. actives 12% (n = 300,000); in the data active = max response mostly above about 13%, no sharp cut-off; inactive = mostly below about 14%; note: read at 38.3 µM for the half of the compounds with a filed dose
# Pf growth 48h: inhibits P. falciparum growth in the first generation, 48 h | P. falciparum luciferase growth in erythrocytes, 48 h | Potency, µM (series often up to 28.7 µM), actives largely listed as inhibitors | actives 5.9% (n = 310,000) | AID 504832
#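 A one-generation exposure of luciferase-tagged malaria parasites in RPMI 1640/Albumax erythrocyte culture, 37 C and 5% CO2. Inhibition is inferred from decreased luminescence after adding detection reagent.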
# MARV entry inh: inhibitors of Marburg virus binding or cell entry; Marburg virus pseudotyped entry inhibition, cell reporter; Potency, µM (highest dose often 37.8 µM), actives largely listed as inhibitors; actives 1.8% (n = 300,000); calls by dose curve; tested in HEK293 cells
# Lassa entry inh: Lassa virus entry inhibition. Lassa virus pseudotype entry inhibition, cell reporter. Potency, µM (series often up to 37.9 µM), usual class: inhibitors. actives 1.2% (n = 300,000); calls by dose curve; tested in HEK293 cells; note: nearly all actives have a fitted effect of over 50% in size
# A number is an active result; – = inactive; ? = inconclusive; · = no result given; [ ] = another dose, or the depositor's remark. Compounds with a hit are over-represented: about 19% of the library has one in this group of screens. Unless noted, calls come from the whole dose curve; as a rule, active = well fitted inhibition curve with a large enough effect; inconclusive = small, poorly fitted or top-dose-only effect, or another doubt; inactive = no such curve, though single readings can be large or run the other way.
SMILES,Shiga toxin inh,Pf growth 96h,Cycloheximide cs,Pf growth 48h,MARV entry inh,Lassa entry inh
O=c1cc(-c2ccccc2)c2ccc3c(c2o1)CN(Cc1cccc(Cl)c1)CO3,·,·,·,·,–,–
CC1CN(C(=O)Cn2cc(S(=O)(=O)CC(=O)N(C)c3ccccc3)c3ccccc32)CC(C)O1 (stereo not drawn),–,13.1µM,–,–,·,·
CCOc1ccccc1NC(=O)COC(=O)c1c(CC)noc1C,·,–,·,–,–,–
CCNCC(=O)N1c2ccccc2CCc2ccc(NC(=O)OCC)cc21,–,–,–,10µM,?,?
Cc1ccc2nc(-c3ccncc3)cc(C(=O)N3CCC4(CC3)OCCO4)c2c1,–,?,–,–,?,–
O=C(NCc1ccccc1)N(Cc1cc2cc3c(cc2[nH]c1=O)OCCO3)CC1CCCO1 (stereo not drawn),–,8.3µM,–,·,–,–
CNC(=O)CSc1nnc(-c2ccco2)n1-c1cccc(OC)c1,–,2.1µM,–,–,·,·
CC(C)NC(=S)NNC(=O)C12CC3CC(CC(C3)C1)C2,–,–,–,·,–,–
COC(=O)c1ccc(C(=O)OCc2nc3cc4ccccc4cc3[nH]2)cc1,14,?,29,–,–,–
CCC(=O)Nc1cccc(NC(=O)c2ccccc2Br)c1,–,–,–,–,?,?
C=CCc1cc(/C=C2/NC(=O)NC2=O)cc(OCC)c1O,–,1µM,–,–,–,?
Cc1noc(NS(=O)(=O)c2ccc(N/C=C/C(=O)c3ccc(F)cc3)cc2)c1C,69,–,33,–,–,·
CC1(C)CC(=O)C([N+](=O)[O-])=C(NCCCC(=O)O)C1,–,–,–,–,–,–
Cc1ccc(/C=C2/SC(=S)N(CC(=O)Nc3ncc(Cc4ccc(C)cc4)s3)C2=O)cc1,–,–,–,·,–,–
Cn1nccc1C(=O)Oc1ccc(/C=N/NC(=O)c2ccccc2O)cc1,75,–,–,?,–,–
CC1CN(c2sc(S(C)(=O)=O)nc2S(=O)(=O)c2ccc(Cl)cc2)CC(C)O1 (stereo not drawn),–,?,–,–,·,·
CCCNS(=O)(=O)c1cc(Br)cc2c1N(C(=O)CC)CC2,–,–,–,?,–,–
Cc1ccc(-n2nc3c(c2NC(=O)c2cccs2)CS(=O)(=O)C3)cc1,–,–,–,–,·,·
O=C(N/N=C(\c1ccccc1)c1ccccn1)c1ccccc1Cl,–,2.62µM,–,2.33µM,?,?
CNCC[C@H](Oc1cccc2ccccc12)c1cccs1,–,6.75µM,–,13.5µM,·,·
Cn1c(=O)c2[nH]c(CCCCCCCCc3nc4ccccc4[nH]3)nc2n(C)c1=O,·,·,·,·,?,11µM
CCOC(=O)c1cnc2c(-c3ccccc3)c(-c3ccccc3)nn2c1C,–,–,–,?,?,–
Cc1cc2c(cc1C)-c1nnnn1C(C)(C)C2,59,–,–,–,–,–
Cc1ccc(C(=O)/C=C/c2ccccc2[N+](=O)[O-])cc1,–,–,27.8,?,?,?
C=CCN1C(=O)CSC1=Nc1ccc(O)cc1,–,·,–,–,–,–
SMILES,Shiga toxin inh,Pf growth 96h,Cycloheximide cs,Pf growth 48h,MARV entry inh,Lassa entry inh
CCN(CC)S(=O)(=O)c1ccc2oc(Nc3ccc4c(c3)OCCO4)nc2c1,–,·,–,?,?,–
CN(Cc1cc(-c2ccccc2)on1)C(=O)c1cc(COc2c(F)cccc2F)on1,70,?,42,–,·,·
COc1ccc(/C(C)=N/N=C2/NC(=O)CC(C(=O)O)S2)cc1 (stereo not drawn),–,–,–,–,–,–
Cc1cc(-c2ccc(S(=O)(=O)N(C)c3ccc(C)c(C)c3)s2)on1,–,–,–,–,·,·
CCCNc1nc(-c2ccccc2)c(C(=O)OCC)cc1C#N,–,–,–,12µM,?,?
Cc1nnc(Nc2ccc(C(=O)O)cc2)[nH]c1=O,–,–,–,–,?,–
Cn1c(=O)c2c(nc(NCC3CCCO3)n2Cc2ccccc2)n(C)c1=O (stereo not drawn),–,–,–,–,–,–
COc1ccc(/C(N)=N/OC(=O)CCC2CCCC2)cc1OC,58,?,23,–,·,·
Cc1ccc([N+](=O)[O-])cc1S(=O)(=O)N1CCN(C)CC1,–,–,–,–,–,–
Cc1c(C(=O)NCc2ccc3c(c2)OCO3)oc2ccc(S(=O)(=O)N3CCCCC3)cc12,–,?,–,10µM,?,?
O=C(NNc1ccnc2cc(Cl)ccc12)C1CCCCC1,–,1µM,–,1.7µM,?,–
CN(Cc1ccccc1)C(=O)COC(=O)c1ccc2c(c1)OCO2,53.8,–,33.3,–,–,–
CC(=O)CC(C)(C)S(=O)(=O)c1ccc(NC(C)=O)cc1,–,–,–,–,–,–
O=C1C=C(c2ccc(-c3ccccc3)cc2)C[C@@H](c2ccc(F)cc2)C1,·,–,·,–,·,·
O=C(NC(NC(=S)Nc1c(Cl)cccc1Cl)C(Cl)(Cl)Cl)OCc1ccccc1 (stereo not drawn),–,–,–,?,?,?
Nc1ccc(Cc2nc3c(ccc4ccccc43)[nH]2)cc1,97,–,46,–,?,–
O=C(CN1CCSC1=NCc1ccccc1)c1ccccc1,–,–,–,–,?,–
COc1ccc(C(=O)c2sc(Nc3cc(Cl)ccc3C)nc2N)cc1OC,·,·,·,·,·,–
O=C(O)c1cn(Cc2ccccc2)nc1-c1cccnc1,–,–,–,–,·,·
Cc1ccc2[nH]c(=O)c3cc(C(=O)N(C)c4ccc(C)c(C)c4)sc3c2c1,–,8.28µM,–,?,·,·
COc1cccc(NC(=O)CSc2nnc(-c3ccc(C)cc3)o2)c1,45,?,28,·,–,·
Cc1cccc(NS(=O)(=O)c2ccc3c(c2)CCN3C(=O)CCC(=O)O)c1C,·,·,·,·,–,–
COc1ccc(C(=O)[C@H]2[C@H]3C(=O)N(c4ccc(C)cc4)C(=O)[C@H]3C3C=CC=NN32)cc1 (stereo partly drawn),–,–,19,–,–,–
CC(C)n1cc(/C=C2/NC(=O)NC2=O)c2ccccc21,–,–,–,?,–,–
CCCNC(=O)COCc1cc(-c2ccc3c(c2)OCO3)on1,36,–,29,–[0.00184 µM],?,–
SMILES,Shiga toxin inh,Pf growth 96h,Cycloheximide cs,Pf growth 48h,MARV entry inh,Lassa entry inh
CCN(CC(=O)NCc1ccc(F)cc1)C(=O)C1CCN(S(=O)(=O)c2ccc(C(C)C)cc2)CC1,·,?,·,?,–,–
Cc1cc(OCc2cc(C(=O)N(C)C3CCOCC3)no2)cc(C)c1Cl,125.9,–,86.3,–,–,–
CCn1c2ccc(Cl)cc2c2nc3ccccc3nc21,–,–,–,–,?,–
O=C(Nc1ccc(-n2nncc2-c2ccco2)cc1)c1cc2ccccc2oc1=O,–,12µM,–,–,–,–
COc1ccc(CCNC(=O)COc2ncnc3ccccc23)cc1OC,–,–,–,–,–,?
CCOC(=O)c1nn(-c2ccc(Cl)cc2)c2nc(-c3ccc(C)cc3)c(C#N)c(=O)n12,–,·,–,9.28µM,–,?
O=C(COC(=O)c1ccccn1)Nc1ccc(S(=O)(=O)N2CCOCC2)cc1,–,–,–,–,–,–
COc1ccc2nc(N/C(N)=N/C(=S)Nc3c(C)cccc3C)nc(C)c2c1,–,?,–,?,?,?
